Assay [1] can be described thus: rapamycin-like changes in RPL19A-GFP expression – cell-based, S. cerevisiae, multiplex flow cytometry, primary screen (AID 1862; in the data active = percent of DMSO control GFP below about 86%;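 also: lower values mimic rapamycin by blocking the RPL19A rise seen in DMSO cells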). Particulars: S. cerevisiae RPL19A-GFP strain, flow cytometry fluorescence, 3 h; at 10 µM; stronger effect = lower value. Background: A flow cytometer gives signals particle by particle.
Assay [2] is described as follows: TOR pathway GLN3 branch reporter MEP2-GFP changes – S. cerevisiae, multiplex flow cytometry, primary screen (AID 1867;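 active = GFP response, as percent of the DMSO control, above the screen-wide mean plus 3 SD, about 139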;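 also: median GFP channel fluorescence of barcode-gated MEP2-GFP cells measured by flow cytometry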). The settings on record: S. cerevisiae MEP2-GFP strain, 3 h, at 10 µM, stronger effect = higher value.
The nature of assay [3]: TOR pathway RTG branch CIT2 reporter changes – S. cerevisiae, GFP fusion, multiplex flow cytometry, primary screen (AID 1870;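 active = percent response above a set limit, the screen-wide mean plus 3 SD, cut at about 130% in these data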;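 also: barcoded CIT2-GFP strain pooled with four other GFP strains with rapamycin as positive control; median GFP fluorescence per well over plate mean of DMSO wells so 100% = DMSO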). The settings on record: S. cerevisiae CIT2-GFP expression, 3 h, at 10 µM, stronger effect = higher value.
Assay [4] is described as follows: TOR pathway LAP4-GFP level changes – S. cerevisiae, multiplex flow cytometry, primary screen (AID 1873;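 active = GFP signal, as percent of the solvent control, above the screen mean plus 3 SD, about 149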). Particulars: S. cerevisiae LAP4-GFP expression, 3 h, at 10 µM, stronger effect = higher value.
Assay [5] can be described thus: reduced mouse 2C T cell binding to pMHC/ICAM-1 vesicles – MLPCN validation set, flow cytometry, LFA-1/ICAM-1 modulator project, pilot screen (AID 2523;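 active = response below a set limit, under 55% cells CD8-positive and vesicle-bound, and CD8 cells' 90th-percentile brightness under 279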;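 as to vesicle binding response: mean PE anti-B7-1 fluorescence of CD8+ cells relative to row control; 100% = QL9-loaded vesicles with DMSO vehicle in the same plate row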). The settings on record: 2C mouse CD8+ T cells, at 7 µM, stronger effect = lower value; double positive events: measured here: CD8+/vesicle+ event percentage.
The target of assay [6] is Integrin beta-1 (Homo sapiens) + Integrin alpha-4 (Homo sapiens) (UniProt P13612+P05556). Description: alpha4beta1 integrin LIBS antibody binding reduction – U937 cells, HUTS-21 mAb, flow cytometry, validation set, VLA-4 allosteric modulator project, pilot screen (AID 2674;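 active = inhibition above 50%, about 3 SD of the validation set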;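 also: antibody binding induced by the VLA-4 ligand LDV present at three times its Kd; 0% = LDV ligand with antibody and no compound and 100% = antibody without LDV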). The settings on record: HUTS-21 LIBS mAb binding, at 6.7 µM, stronger effect = higher value.
The nature of assay [7]: calorie-restriction mimetic ROS inhibitors, yeast – validation compound set, pilot screen (AID 2706;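 active = superoxide response below 65% of plate, a cut near 3 SD across the whole screen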;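 also: yeast exposed to compound for one week at 30 degrees C before staining; 100% = mean of all compound wells on the same plate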). Particulars: S. cerevisiae aging, superoxide DHE fluorescence; at 10 µM; stronger effect = lower value.
In assay [8] the target is Beta-adrenergic receptor kinase 1 (Homo sapiens) (UniProt P25098). Description: GRK2 binders displacing RNA aptamer, biochemical, validation, human GRK2, bead flow cytometry (AID 488806;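 active = aptamer binding inhibition above 30%, about 3 SD of noise from non-fluorescent compounds; inactive = inhibition at or below 30%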). The settings on record: bead-bound GRK2, FAM-aptamer displacement, at 10 µM, stronger effect = higher value.
Assay [9] deals with AP-2 complex subunit beta (Homo sapiens) (UniProt P63010). As to the kind of experiment: beta-arrestin/AP2 interaction blockers – biochemical, validation set, GST-AP2 beads, flow cytometry, pilot screen (AID 504541;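 active = inhibition above 54%, about 3 SD of non-fluorescent compounds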;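 also: AP2 carries R879A mutation and is captured from E. coli lysate; bead-bound FITC arrestin peptide fluorescence measuring arrestin peptide binding to AP2; 0% = DMSO wells and 100% = excess unlabeled arrestin peptide control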). The settings on record: FITC arrestin peptide, at 10 µM, stronger effect = higher value.
The nature of assay [10]: cytosolic pH regulators acting via V-ATPase – S. cerevisiae, pHLuorin, HTS validation (AID 504600; in the data active = response above about 15%;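 also: plate controls were DMSO for no effect and reference compound for full effect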). Particulars: V-ATPase proton transport, at 10 µM, stronger effect = higher value.
For assay [11], the system named is anti-desmoglein-3 scFv antibody binding to human DSG3. As to the kind of experiment: blockers of pathogenic pemphigus antibody–desmoglein-3 binding – biochemical, validation compound set, bead-based, flow cytometry, pilot screen (AID 588368;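 active = binding below the plate cutoff, the plate median minus 3 SD, with a reading above zero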;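 also: signal is the median channel fluorescence of bead-bound GFP antibody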). The settings on record: Protein G beads, DSG3-Fc, scFv-GFP binding, at 10 µM, stronger effect = lower value.
In assay [12] the test system is Botulinum neurotoxin type F light chain protease (Clostridium botulinum). Description: Clostridium botulinum type F light chain protease inhibitors, microsphere substrate cleavage, validation (AID 588459). The settings on record: multiplex microsphere protease substrate cleavage assay, flow cytometry; at 10 µM; stronger effect = higher value.
Assay [13] has as its target Botulinum neurotoxin type A (Clostridium botulinum) (UniProt P0DPI0). Description: BoNT/A light chain protease inhibitors, biochemical, multiplex microsphere flow cytometry, validation set (AID 588460). The settings on record: at 10 µM, stronger effect = higher value.
Assay [14] is described as follows: Nile Red efflux blockade in pump-expressing yeast – validation compound set, multiplex, phenotypic, pilot screen (AID 588506;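 active = efflux inhibition above 0.42, the validation set average plus 4 SD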;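 also: Nile Red retained in cells so higher fluorescence means more efflux inhibition; 0 = negative control wells and 1 = enniatin B 25 µM full block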). Particulars: S. cerevisiae pump-expressing triplex, Nile Red efflux flow cytometry; at 10 µM; stronger effect = higher value.
Assay [15] has as its target ATP-binding cassette sub-family B member 6 (Homo sapiens) (UniProt Q9NP58). As to the kind of experiment: blockers of ABCB6-driven porphyrin uptake – K562-ABCB6 cells, flow cytometry, validation set, pilot screen (AID 588550;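 active = inhibition above the screen-wide mean plus 3 SD, about 51%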;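 also: 0% = DMSO wells and 100% = benzethonium chloride 70 µM positive control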). The settings on record: K562-ABCB6 porphyrin accumulation, 1 h, at 10 µM, stronger effect = higher value.
The nature of assay [16]: AML differentiation inducers, ER-HoxA9 marrow cells – cell-based, GFP/MAC1 double positive, flow cytometry, validation set, primary screen (AID 588685;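 active = differentiation response of at least 50%, scaled between solvent and reference control, from cells with both markers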;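 also: compound exposure lasts four days before antibody staining and flow analysis; 0% = DMSO wells and 100% = 5 µM fulvestrant positive control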). Particulars: stronger effect = higher value.
The target in assay [17] is Lethal factor (Bacillus anthracis) (UniProt P15917). As to the kind of experiment: Bacillus anthracis lethal factor inhibition, microsphere flow cytometry protease assay, validation at 10 µM (AID 588461). Particulars: multiplex microsphere protease cleavage assay, stronger effect = higher value.

Inconclusive results are not listed. Calls of active or inactive are those of the source. Unless noted, no rule for the calls is given here.

Chain of Lethal factor (Bacillus anthracis) (P15917 whole entry, looked up): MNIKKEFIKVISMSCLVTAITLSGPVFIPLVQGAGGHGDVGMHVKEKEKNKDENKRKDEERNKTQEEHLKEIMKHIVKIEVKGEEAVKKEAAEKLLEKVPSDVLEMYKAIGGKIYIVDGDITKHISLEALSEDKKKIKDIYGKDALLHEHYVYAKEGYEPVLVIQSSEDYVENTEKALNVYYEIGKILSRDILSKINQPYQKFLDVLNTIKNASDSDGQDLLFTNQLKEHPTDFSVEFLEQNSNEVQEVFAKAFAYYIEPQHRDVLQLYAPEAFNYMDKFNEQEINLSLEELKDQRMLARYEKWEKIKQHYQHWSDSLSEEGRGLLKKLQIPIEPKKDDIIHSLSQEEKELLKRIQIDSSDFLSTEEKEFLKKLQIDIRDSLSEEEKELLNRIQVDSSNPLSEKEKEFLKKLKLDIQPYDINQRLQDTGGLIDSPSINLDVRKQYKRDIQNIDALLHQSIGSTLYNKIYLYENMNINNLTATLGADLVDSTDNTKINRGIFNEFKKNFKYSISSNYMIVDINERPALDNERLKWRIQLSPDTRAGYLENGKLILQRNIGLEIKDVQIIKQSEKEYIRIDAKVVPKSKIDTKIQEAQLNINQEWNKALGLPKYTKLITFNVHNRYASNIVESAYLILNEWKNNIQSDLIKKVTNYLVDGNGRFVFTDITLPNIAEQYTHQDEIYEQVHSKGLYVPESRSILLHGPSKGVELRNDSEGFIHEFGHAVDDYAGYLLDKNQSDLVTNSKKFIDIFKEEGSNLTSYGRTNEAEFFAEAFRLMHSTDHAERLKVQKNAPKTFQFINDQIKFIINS
Chain of Integrin beta-1 (Homo sapiens) + Integrin alpha-4 (Homo sapiens) (P05556 whole entry, looked up): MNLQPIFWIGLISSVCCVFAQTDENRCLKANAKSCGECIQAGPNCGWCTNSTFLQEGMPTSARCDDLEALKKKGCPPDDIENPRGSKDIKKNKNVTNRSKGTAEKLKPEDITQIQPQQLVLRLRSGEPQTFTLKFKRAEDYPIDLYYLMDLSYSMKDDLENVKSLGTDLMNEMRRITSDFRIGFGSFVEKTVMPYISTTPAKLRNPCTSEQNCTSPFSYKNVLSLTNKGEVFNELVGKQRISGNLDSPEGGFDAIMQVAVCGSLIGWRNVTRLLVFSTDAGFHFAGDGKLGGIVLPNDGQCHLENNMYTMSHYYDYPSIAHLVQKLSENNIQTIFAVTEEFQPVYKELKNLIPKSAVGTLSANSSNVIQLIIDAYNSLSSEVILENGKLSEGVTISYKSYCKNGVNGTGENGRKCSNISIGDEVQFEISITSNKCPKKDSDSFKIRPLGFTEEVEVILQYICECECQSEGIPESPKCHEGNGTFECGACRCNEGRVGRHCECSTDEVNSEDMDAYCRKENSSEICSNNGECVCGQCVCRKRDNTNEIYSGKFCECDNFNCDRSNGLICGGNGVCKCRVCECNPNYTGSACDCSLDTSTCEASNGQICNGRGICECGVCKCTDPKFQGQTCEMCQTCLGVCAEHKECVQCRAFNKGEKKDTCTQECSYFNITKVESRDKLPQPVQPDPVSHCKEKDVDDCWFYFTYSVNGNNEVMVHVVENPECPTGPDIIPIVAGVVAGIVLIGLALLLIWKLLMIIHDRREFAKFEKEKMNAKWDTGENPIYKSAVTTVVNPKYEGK
Chain of Integrin beta-1 (Homo sapiens) + Integrin alpha-4 (Homo sapiens) (P13612 whole entry, looked up): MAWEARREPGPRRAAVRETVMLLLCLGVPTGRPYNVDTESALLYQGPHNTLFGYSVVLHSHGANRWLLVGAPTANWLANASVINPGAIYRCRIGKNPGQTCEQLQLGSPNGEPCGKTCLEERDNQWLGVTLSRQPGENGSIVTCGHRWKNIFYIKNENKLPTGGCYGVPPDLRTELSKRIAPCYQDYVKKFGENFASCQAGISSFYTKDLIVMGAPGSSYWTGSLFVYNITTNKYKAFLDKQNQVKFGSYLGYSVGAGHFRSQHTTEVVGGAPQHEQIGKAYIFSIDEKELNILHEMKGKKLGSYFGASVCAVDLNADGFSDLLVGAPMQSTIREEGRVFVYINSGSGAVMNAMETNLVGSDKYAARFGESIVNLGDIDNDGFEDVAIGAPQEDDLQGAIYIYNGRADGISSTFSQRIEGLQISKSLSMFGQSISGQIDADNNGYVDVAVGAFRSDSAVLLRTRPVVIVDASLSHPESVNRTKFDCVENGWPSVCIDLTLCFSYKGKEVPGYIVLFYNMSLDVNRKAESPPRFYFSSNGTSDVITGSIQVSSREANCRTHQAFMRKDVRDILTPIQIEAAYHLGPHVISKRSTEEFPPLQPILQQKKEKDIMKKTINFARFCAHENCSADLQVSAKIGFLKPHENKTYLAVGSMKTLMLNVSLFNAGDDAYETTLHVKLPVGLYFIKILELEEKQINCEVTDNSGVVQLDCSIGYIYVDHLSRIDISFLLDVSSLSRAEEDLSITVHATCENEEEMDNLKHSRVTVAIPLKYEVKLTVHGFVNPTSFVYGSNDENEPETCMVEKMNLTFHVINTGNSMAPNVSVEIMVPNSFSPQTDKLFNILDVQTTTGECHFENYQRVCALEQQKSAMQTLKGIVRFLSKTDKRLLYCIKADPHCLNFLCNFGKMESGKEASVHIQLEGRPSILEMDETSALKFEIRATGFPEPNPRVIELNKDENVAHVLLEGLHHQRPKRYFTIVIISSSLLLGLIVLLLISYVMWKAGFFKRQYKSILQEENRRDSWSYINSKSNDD
Chain of ATP-binding cassette sub-family B member 6 (Homo sapiens) (Q9NP58 whole entry, looked up): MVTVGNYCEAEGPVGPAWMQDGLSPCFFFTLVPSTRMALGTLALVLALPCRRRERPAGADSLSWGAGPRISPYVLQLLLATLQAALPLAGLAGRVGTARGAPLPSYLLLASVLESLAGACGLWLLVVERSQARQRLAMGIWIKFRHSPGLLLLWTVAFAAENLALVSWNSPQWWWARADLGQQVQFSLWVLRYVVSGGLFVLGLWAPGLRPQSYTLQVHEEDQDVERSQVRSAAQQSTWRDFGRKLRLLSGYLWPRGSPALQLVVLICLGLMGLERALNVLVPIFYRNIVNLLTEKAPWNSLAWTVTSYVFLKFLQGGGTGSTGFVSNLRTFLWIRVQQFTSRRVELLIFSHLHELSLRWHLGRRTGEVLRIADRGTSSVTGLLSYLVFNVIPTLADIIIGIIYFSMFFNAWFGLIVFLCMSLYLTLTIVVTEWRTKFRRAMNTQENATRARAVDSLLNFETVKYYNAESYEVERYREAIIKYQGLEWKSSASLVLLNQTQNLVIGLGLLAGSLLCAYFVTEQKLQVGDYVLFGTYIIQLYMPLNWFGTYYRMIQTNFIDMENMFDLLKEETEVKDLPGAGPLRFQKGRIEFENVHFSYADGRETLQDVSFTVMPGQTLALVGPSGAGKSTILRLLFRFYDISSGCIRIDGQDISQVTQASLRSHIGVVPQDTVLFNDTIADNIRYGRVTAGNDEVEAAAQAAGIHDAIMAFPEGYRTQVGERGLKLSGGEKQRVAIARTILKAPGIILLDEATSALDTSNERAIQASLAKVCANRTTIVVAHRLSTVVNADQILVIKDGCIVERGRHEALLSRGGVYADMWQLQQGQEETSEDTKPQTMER
Chain of Botulinum neurotoxin type A (Clostridium botulinum) (P0DPI0 whole entry, looked up): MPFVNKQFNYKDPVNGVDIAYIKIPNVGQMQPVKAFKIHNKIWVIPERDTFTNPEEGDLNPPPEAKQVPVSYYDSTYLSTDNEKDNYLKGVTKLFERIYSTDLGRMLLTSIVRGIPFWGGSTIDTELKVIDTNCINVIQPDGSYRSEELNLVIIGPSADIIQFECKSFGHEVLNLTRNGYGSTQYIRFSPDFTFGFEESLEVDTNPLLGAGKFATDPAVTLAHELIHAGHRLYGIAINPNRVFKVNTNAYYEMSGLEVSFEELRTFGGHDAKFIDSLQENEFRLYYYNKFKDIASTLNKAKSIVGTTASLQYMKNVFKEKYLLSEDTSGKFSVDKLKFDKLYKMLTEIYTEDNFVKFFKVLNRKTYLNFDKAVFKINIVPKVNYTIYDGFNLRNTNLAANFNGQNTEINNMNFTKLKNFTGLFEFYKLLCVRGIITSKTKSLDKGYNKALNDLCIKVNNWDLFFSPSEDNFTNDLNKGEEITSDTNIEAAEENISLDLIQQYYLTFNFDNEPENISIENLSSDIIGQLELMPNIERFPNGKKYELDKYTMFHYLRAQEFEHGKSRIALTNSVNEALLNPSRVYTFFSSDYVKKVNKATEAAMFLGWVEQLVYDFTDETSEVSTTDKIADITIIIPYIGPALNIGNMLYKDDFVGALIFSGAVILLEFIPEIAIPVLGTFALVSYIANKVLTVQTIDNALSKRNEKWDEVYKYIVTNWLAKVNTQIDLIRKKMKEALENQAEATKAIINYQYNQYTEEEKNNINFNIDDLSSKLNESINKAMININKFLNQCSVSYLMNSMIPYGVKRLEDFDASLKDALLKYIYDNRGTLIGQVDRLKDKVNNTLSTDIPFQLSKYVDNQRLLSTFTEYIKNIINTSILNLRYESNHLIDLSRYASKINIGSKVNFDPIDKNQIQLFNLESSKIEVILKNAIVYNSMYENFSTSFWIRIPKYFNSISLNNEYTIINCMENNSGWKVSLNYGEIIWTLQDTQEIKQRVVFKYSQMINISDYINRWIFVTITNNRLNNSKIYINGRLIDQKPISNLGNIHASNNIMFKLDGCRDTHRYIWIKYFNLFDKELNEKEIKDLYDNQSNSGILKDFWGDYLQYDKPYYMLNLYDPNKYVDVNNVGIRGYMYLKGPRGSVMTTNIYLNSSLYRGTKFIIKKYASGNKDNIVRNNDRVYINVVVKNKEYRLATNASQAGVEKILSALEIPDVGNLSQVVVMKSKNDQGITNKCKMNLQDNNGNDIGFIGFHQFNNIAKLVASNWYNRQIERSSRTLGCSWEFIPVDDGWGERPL

Turning to `Cc1cc(Cl)ccc1OC(C)C(=O)O` (stereo not given), in [1], the percent of DMSO control GFP was 97.9% (inactive). Moreover, the GFP response vs DMSO in [2] was 108% (inactive); in [4] it was 74.8% (inactive). The percent response of DMSO control in assay [3] is 111% (inactive). This compound also yielded a double positive events in assay [5] of 58.2%. In addition, the vesicle binding response in assay [5] is 208% (inactive). Besides, the inhibition in [6] is -6.15% (inactive); in [9], 0.4% (inactive); in assay [12], 3.9% (inactive); in [13], 0.5% (inactive); in assay [15], 9% (inactive). In assay [7], the superoxide response (% of plate) was 135% (inactive). Moreover, the aptamer binding inhibition in [8] was -5% (inactive). The response in assay [10] was 3.15% (inactive). Further, in assay [11], the binding (% of control) was 105% (inactive). For the same compound, the efflux inhibition (fraction of control) in assay [14] is 0.37 (inactive). Further, in [16], the differentiation response was 7.37% (inactive).

Consider `C[N+](C)(C)Cc1ccccc1`, for which the percent of DMSO control GFP in assay [1] is 103% (inactive). Also, the GFP response vs DMSO was 105% (inactive) in assay [2] and 109% (inactive) in [4]. The percent response of DMSO control in assay [3] was 106% (inactive). The compound further displayed a double positive events in assay [5] of 64.9%. The vesicle binding response in assay [5] is 147% (inactive). Moreover, the inhibition is -14.5% (inactive) in assay [6]; 3.88% (inactive) in [9]; 1.5% (inactive) in assay [12]; 0.6% (inactive) in assay [13]; 4.6% (inactive) in assay [17]; 1% (inactive) in [15]. Moreover, in assay [7], the superoxide response (% of plate) is 89.2% (inactive). Further, the aptamer binding inhibition in assay [8] is -1% (inactive). The response in [10] is -0.83% (inactive). Moreover, the binding (% of control) in [11] was 103% (inactive). In assay [14], the efflux inhibition (fraction of control) is 0.245 (inactive). Besides, the differentiation response in assay [16] was -14.8% (inactive).

Turning to `O=c1[nH]c2ccccc2n1CCCN1CCC(n2c(=O)[nH]c3cc(Cl)ccc32)CC1`, the percent of DMSO control GFP in assay [1] is 99.1% (inactive). In addition, the figures for the GFP response vs DMSO in assay [2] and in assay [4] were 109% (inactive) and 112% (inactive), respectively. The percent response of DMSO control in assay [3] is 91% (inactive). In assay [5], this compound came in with a double positive events of 55.1%. Moreover, the vesicle binding response in [5] was 240% (inactive). The inhibition in assay [6] was -4.52% (inactive); in [9] it was -6.83% (inactive); in assay [13], 1.3% (inactive); in assay [17], -2.2% (inactive); in [15], 2% (inactive). For the same compound, the superoxide response (% of plate) in assay [7] was 114% (inactive). Also, the aptamer binding inhibition in assay [8] was 1% (inactive). For the same compound, in assay [10], the response was -0.17% (inactive). The binding (% of control) in assay [11] is 101% (inactive). The efflux inhibition (fraction of control) in [14] was -0.1 (inactive). Further, the differentiation response in assay [16] was -34.4% (inactive).

For the compound `c1ccc(Cn2ccnc2)cc1`, the percent of DMSO control GFP in assay [1] was 97.4% (inactive). In addition, the GFP response vs DMSO in [2] is 97.9% (inactive); in [4], 99.4% (inactive). Moreover, the percent response of DMSO control in assay [3] was 90% (inactive). For the same compound, the double positive events in assay [5] is 63.8%. In addition, the vesicle binding response in assay [5] is 185% (inactive). Moreover, the inhibition is 14.7% (inactive) in assay [6]; 0.17% (inactive) in [9]; 5.2% (inactive) in [12]; 0.1% (inactive) in assay [13]; -0.1% (inactive) in assay [17]; 9% (inactive) in [15]. In addition, in assay [7], the superoxide response (% of plate) was 92.9% (inactive). The aptamer binding inhibition in assay [8] is 12% (inactive). Besides, the response in assay [10] was 4.53% (inactive). Moreover, the binding (% of control) in assay [11] is 97.7% (inactive). The efflux inhibition (fraction of control) in [14] is 0.03 (inactive). Further, in [16], the differentiation response was -16.4% (inactive).

A word on the inhibition: it is the relative decrease from the control value, in per cent.

The values are drawn from PubChem BioAssay.
